Measurements: ChEMBL document CHEMBL1961873, “Compounds: GSK PKIS; Assays: Nanosyn kinase panel” (2012)

Tests used:
[1] = target: T1, Ephrin type-B receptor 2 (Homo sapiens) (UniProt P29323); conditions: at 1 µM
T1 sequence (whole entry): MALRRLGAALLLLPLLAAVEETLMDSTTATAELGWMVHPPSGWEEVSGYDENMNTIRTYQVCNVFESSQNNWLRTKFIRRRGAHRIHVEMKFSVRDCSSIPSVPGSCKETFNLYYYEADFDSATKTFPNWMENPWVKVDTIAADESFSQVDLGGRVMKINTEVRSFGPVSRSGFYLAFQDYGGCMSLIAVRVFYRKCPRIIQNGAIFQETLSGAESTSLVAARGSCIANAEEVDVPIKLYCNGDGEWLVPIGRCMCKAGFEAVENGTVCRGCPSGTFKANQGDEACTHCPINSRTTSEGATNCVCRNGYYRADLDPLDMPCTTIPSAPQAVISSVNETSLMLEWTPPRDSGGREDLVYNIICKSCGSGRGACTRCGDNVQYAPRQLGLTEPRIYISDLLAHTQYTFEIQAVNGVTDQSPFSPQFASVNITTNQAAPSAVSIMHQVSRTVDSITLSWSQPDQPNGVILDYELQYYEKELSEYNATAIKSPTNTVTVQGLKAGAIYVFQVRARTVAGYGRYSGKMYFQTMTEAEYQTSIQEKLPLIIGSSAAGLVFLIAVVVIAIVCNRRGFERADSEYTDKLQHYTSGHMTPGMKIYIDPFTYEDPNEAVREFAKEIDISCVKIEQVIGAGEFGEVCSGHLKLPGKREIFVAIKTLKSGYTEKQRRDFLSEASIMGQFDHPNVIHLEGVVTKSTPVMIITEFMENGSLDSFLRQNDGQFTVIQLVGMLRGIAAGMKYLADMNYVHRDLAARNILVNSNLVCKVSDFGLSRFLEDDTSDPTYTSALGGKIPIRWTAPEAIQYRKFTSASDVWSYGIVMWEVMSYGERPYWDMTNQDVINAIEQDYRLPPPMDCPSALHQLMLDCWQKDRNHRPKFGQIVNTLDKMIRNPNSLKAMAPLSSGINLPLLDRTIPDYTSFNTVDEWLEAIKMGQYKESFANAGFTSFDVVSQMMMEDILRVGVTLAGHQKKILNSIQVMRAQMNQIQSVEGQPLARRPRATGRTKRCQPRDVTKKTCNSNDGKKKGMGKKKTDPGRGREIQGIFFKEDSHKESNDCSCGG

[2] = target: T2, Ephrin type-B receptor 3 (Homo sapiens) (UniProt P54753); conditions: at 0.1 µM
T2 sequence (whole entry): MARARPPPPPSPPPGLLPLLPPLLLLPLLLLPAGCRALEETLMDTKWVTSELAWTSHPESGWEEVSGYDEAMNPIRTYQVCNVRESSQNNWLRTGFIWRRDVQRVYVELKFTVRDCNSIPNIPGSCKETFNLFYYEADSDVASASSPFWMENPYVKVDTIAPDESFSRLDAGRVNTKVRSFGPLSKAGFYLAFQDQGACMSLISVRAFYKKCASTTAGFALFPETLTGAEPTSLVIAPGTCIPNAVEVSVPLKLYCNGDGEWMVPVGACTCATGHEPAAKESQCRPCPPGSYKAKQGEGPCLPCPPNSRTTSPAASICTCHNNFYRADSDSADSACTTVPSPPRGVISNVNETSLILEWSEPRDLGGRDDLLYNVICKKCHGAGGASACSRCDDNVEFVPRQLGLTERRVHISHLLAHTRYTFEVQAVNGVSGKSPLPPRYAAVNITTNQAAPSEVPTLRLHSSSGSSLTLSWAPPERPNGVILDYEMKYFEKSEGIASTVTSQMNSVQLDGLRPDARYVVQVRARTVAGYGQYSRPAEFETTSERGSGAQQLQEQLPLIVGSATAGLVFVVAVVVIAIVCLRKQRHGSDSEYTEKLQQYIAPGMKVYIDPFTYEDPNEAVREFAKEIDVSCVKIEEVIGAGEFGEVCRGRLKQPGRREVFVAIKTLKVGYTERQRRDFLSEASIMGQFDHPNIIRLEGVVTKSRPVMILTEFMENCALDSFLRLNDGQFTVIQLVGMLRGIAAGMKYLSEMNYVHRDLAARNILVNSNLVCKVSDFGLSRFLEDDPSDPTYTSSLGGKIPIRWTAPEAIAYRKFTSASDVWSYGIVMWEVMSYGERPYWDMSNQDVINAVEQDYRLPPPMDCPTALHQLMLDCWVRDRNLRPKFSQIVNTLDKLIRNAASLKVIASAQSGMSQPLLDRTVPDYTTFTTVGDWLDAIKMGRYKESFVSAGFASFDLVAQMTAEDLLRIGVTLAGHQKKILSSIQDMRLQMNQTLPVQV

[3] = target: T2, Ephrin type-B receptor 3 (Homo sapiens); conditions: at 1 µM
[4] = target: T3, Ephrin type-B receptor 4 (Homo sapiens) (UniProt P54760); conditions: at 0.1 µM
T3 sequence (whole entry): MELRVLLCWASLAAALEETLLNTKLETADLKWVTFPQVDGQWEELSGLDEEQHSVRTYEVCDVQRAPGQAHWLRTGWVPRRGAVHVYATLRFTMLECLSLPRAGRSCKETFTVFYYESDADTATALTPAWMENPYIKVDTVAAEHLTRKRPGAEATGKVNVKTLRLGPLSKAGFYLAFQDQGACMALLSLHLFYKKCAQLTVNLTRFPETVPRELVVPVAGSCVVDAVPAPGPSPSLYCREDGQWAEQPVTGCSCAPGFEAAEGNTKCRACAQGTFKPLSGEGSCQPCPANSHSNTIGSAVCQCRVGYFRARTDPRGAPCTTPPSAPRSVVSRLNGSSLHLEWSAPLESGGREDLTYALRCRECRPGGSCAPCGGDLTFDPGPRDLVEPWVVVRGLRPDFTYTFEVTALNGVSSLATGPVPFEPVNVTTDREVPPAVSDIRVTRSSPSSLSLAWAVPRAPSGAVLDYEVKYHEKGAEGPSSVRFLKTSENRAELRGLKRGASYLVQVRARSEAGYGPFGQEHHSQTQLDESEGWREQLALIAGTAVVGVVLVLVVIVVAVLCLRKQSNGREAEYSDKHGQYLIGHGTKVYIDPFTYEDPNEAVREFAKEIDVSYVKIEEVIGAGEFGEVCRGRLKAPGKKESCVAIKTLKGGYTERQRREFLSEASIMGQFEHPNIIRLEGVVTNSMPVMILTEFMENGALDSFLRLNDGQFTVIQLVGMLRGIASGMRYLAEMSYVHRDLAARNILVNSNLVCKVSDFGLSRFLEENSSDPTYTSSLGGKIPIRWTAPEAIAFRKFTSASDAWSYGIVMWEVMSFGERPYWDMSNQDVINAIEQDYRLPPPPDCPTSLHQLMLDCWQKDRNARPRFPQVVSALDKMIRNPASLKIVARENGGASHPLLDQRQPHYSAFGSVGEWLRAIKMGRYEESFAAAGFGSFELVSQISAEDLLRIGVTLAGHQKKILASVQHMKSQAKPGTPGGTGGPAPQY

[5] = target: T3, Ephrin type-B receptor 4 (Homo sapiens); conditions: at 1 µM
[6] = target: Receptor tyrosine-protein kinase erbB-2 (Homo sapiens) (UniProt P04626); conditions: at 0.1 µM
[7] = target: Receptor tyrosine-protein kinase erbB-2 (Homo sapiens) (UniProt P04626); conditions: at 1 µM
[8] = target: Receptor tyrosine-protein kinase erbB-4 (Homo sapiens) (UniProt Q15303); conditions: at 0.1 µM
[9] = target: Receptor tyrosine-protein kinase erbB-4 (Homo sapiens) (UniProt Q15303); conditions: at 1 µM
[10] = target: Tyrosine-protein kinase Fer (Homo sapiens) (UniProt P16591); conditions: at 0.1 µM;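 also: reported figures are averaged percent inhibition of FER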
Tyrosine-protein kinase Fer (Homo sapiens), sequence (P16591 whole entry, looked up): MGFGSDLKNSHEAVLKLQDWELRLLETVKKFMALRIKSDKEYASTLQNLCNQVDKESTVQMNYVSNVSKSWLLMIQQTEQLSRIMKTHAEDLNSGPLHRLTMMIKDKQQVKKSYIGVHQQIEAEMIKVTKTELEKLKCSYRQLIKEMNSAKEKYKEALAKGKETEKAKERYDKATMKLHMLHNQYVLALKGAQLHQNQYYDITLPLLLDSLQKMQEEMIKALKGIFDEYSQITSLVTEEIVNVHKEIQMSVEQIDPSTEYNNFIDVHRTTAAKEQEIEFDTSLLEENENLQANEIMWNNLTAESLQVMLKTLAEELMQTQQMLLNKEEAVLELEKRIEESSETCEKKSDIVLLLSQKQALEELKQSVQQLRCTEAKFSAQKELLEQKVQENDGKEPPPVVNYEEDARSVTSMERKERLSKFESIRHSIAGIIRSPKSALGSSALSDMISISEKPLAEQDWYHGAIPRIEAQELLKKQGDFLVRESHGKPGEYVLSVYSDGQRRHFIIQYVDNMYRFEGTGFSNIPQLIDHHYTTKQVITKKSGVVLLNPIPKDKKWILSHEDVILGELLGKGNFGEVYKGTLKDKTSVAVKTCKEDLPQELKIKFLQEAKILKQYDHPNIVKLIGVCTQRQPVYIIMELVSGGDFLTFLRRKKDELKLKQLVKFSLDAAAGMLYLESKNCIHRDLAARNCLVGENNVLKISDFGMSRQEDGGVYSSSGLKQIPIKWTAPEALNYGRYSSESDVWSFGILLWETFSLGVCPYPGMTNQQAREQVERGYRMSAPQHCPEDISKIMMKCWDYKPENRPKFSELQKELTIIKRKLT

Receptor tyrosine-protein kinase erbB-2 (Homo sapiens), sequence (P04626 whole entry): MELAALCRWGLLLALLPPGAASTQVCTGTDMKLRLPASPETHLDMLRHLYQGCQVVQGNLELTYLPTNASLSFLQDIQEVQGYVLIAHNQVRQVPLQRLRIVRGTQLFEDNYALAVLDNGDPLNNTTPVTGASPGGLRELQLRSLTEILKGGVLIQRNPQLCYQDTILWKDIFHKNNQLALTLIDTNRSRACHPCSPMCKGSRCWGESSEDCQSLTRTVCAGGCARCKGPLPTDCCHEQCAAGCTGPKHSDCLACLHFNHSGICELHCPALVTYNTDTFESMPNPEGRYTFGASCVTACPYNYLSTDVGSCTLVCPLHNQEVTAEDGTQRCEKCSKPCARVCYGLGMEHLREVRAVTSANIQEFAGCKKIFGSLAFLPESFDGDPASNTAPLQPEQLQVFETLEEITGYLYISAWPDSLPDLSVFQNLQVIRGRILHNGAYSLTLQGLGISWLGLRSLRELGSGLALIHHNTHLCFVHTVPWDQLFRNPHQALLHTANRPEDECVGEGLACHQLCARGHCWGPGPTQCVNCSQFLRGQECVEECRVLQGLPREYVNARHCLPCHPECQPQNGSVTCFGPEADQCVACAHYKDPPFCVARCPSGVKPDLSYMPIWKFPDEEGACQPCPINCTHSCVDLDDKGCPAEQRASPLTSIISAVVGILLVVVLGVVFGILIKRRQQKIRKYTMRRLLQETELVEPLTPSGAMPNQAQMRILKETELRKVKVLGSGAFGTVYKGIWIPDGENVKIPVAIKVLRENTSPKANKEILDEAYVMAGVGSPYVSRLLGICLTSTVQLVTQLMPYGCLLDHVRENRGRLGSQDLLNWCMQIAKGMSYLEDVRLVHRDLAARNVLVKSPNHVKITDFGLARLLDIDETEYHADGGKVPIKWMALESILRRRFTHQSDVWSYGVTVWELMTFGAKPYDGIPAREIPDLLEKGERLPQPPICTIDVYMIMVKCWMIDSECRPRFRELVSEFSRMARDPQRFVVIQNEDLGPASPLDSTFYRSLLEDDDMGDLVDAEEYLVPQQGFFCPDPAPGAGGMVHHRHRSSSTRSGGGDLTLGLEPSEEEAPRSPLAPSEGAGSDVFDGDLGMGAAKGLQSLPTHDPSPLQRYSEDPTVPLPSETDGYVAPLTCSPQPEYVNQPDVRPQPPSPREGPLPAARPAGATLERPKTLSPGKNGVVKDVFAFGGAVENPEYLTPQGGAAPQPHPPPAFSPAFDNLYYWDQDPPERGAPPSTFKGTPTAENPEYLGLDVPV
Receptor tyrosine-protein kinase erbB-4 (Homo sapiens), sequence (Q15303 whole entry): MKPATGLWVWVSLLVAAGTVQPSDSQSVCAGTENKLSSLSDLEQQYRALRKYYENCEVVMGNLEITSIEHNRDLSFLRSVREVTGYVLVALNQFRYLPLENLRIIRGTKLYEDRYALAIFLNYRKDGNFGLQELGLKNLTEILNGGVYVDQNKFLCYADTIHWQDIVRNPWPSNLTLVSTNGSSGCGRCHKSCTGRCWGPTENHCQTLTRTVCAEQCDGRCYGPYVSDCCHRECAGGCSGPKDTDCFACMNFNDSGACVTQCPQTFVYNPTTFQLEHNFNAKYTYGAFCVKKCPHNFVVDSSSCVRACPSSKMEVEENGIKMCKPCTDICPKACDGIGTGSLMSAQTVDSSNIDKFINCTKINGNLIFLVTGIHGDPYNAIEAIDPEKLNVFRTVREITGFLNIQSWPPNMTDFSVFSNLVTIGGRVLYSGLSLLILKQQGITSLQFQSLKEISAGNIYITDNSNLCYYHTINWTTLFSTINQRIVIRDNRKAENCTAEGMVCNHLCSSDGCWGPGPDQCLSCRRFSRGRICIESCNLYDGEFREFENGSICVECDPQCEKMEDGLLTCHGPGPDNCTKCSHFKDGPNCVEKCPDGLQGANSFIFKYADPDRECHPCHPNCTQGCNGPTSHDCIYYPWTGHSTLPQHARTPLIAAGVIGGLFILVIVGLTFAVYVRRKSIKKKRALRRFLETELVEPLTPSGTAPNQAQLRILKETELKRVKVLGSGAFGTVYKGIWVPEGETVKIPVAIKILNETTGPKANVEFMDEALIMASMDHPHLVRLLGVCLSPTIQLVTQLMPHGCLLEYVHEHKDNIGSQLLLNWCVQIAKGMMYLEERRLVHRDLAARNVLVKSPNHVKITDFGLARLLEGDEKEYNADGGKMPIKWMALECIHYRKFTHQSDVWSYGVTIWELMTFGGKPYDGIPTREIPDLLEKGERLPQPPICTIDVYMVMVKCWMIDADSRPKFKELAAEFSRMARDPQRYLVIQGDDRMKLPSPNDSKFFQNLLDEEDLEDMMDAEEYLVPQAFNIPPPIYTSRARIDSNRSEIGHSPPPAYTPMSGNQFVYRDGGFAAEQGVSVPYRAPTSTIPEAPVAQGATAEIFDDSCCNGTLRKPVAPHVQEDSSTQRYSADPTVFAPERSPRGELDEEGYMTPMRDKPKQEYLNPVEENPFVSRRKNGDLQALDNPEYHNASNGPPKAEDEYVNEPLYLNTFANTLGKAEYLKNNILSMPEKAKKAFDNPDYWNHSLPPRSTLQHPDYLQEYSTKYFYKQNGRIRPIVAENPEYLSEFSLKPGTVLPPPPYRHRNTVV

Structure (SMILES)	inhibition [1] [%]	inhibition [2] [%]	inhibition [3] [%]	inhibition [4] [%]	inhibition [5] [%]	inhibition [6] [%]	inhibition [7] [%]	inhibition [8] [%]	inhibition [9] [%]	inhibition [10] [%]
Cn1cc(C=C2C(=O)Nc3cccnc32)c2ccccc21	12	4.59	-0.71	0.9	5.16	0.95	3.11	9.66	9.14	0.48
CS(=O)(=O)Nc1ccc(N/C=C2\C(=O)Nc3ccccc32)cc1	0.55	-5.53	-3.88	0.19	-0.64	-3.57	-1.76		-9.44	1.8
O=C1NC(=O)C(c2ccc(Cl)cc2)=C1Nc1ccc(Cl)c(C(=O)O)c1	1.8	-6.22	-1.9	-0.68	-1.57	-2.94	-3.13	-7.86	-9.87	1.93
COc1ccccc1Nc1ncc(-c2ccccc2)o1	10.8	2.82	3.43	1.6	5.33	0.38	6.93	8.18	15.7	4.02
CS(=O)(=O)CCNCc1nc(-c2ccc3ncnc(Nc4ccc(F)c(Cl)c4)c3c2)cs1	22.5	6.15	9.44	1.4	8.6	7.41	34.5	46.6	83.1	1.44
CS(=O)(=O)CCN(CC#N)Cc1ccc(-c2ccc3ncnc(Nc4ccc(OCc5cccc(F)c5)c(Cl)c4)c3c2)o1	4.79	-1.45	-0.8	-2.59	-3.31	12.4	66.7	33.6	73.8	-0.11
CS(=O)(=O)CCNCc1ccc(-c2ccc3ncnc(Nc4ccc(OCc5cccc(F)c5)c(C(F)(F)F)c4)c3c2)o1	4.49	6.25	3.96	2.87	0.47	3.41	7.46	8.49	16.9	4.27
[O-][S+]1CCN(Cc2ccc(-c3ccc4ncnc(Nc5ccc(OCc6ccccc6)c(F)c5)c4c3)o2)CC1	-0.23	3.15	1.61	0.35	2.22	20.4	75.1	68.7	88.7	3.77
CCn1c(-c2nonc2N)nc2c(N3CCCC3)nccc21	-2.7	-2.28	-3.63	-1.4	-1.17	-5.46	-0.23	-3.28	-2.19	2.26
